Assay results reported in PubChem BioAssay (EPA / NIEHS).
Values joined by “and” are separate entries in the source; they are usually repeats but may differ in a detail not shown here. Equal entries are not always repeated. Results filed as inconclusive are left out. Where a structure was tested more than once in an assay, its records may differ in their call. Active and inactive are the calls of the source. Rule for the calls, unless noted: active = hit-call score of the fitted dose curve at least 0.9, where 1 is the maximum; inactive = score below 0.9.

Assays:
[1] = TAMU_HCS_1.5hr_SingleDonor1434_Cytotoxicity: Cytotoxicity Assessment using High-content Screening (HCS) Fluorescent Imaging for the Texas A&M University (TAMU) 1.5-hr Human Induced Pluripotent Stem Cell (iPSC)-derived Cardiotoxicity Assay (AID 2284234; active = hit-call score of the fitted dose curve at least 0.9, where 1 is the maximum)
How it was run: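 Nuclear counts from Hoechst 33342 imaging define cytotoxicity here, with EC10 (10% cell-count loss relative to DMSO) as point of departure. iPSC cardiomyocytes received 0.2-100 uM test chemical in 0.5% DMSO for 1.5 h at 37 C.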

[2] = TAMU_PeakParms_SingleDonor1434_QT: Texas A&M University (TAMU) 1.5-hr Human Induced Pluripotent Stem Cell (iPSC)-derived Cardiomyocytes Calcium (Ca+2) Flux Assay for Cardiotoxicity: QT (decay-rise ratio) (AID 2284235; active = hit-call score of the fitted dose curve at least 0.9, where 1 is the maximum)
How it was run: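 Decay/rise ratio of calcium-flux fluorescence scored after 90 min exposure (37C) of donor 1434 iPSC cardiomyocytes to 0.2–100 uM (0.5% DMSO). Beat-cessation and severe-notch points removed; POD is EC05, a 5% rise over DMSO.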

[3] = CCTE_Mundy_HCI_Cortical_Synap_Neur_Matur_CellBodySpotCount: CCTE's Synaptogenesis and Neurite Maturation Assay in rat cortical cells for Cell Body Spot Count, Mundy Lab (AID 2284223)
How it was run: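 Primary rat cortical cultures, AraC added at DIV 5; dosed DIV 7 through DIV 12 […]. Fixed, stained for MAP2 and synaptophysin with Hoechst; cell body-associated synaptophysin puncta per neuron counted by high-content imaging, loss vs DMSO.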

[4] = CCTE_Mundy_HCI_Cortical_NOG_BPCount: CCTE's Neurite Outgrowth Assay in rat cortical cells for Branch Point Count, Mundy Lab (AID 2284237);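 for AC50: branch points counted about two days after chemical exposure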
How it was run: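 Measured 50.33 h after dosing, this morphology endpoint uses rat primary cortical cultures labelled for betaIII-tubulin. Branch points are quantified by high-content imaging, with DMSO as negative control and baseline.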

[5] = CCTE_Mundy_HCI_hNP1_Casp3_7: CCTE's Caspase-Glo 3/7 Assay in human neuroprogenitor cells for Apoptosis, Mundy Lab (AID 2284240)
How it was run: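 Neuroepithelial-lineage stem cells from WA09 embryonic cells were treated with chemicals after 40–44 h of culture. Twenty-four hours later, caspase-3/7 activation was detected luminescently after a 30 min room-temperature reagent step, with DMSO as baseline.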

[6] = CCTE_Mundy_HCI_hNP1_CellTiter: CCTE's Cell Titer-Glo 2 Assay in human neuroprogenitor cells for Viability, Mundy Lab (AID 2284241; active = hit-call score of the fitted dose curve at least 0.9, where 1 is the maximum)
How it was run: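 Measures ATP content in human neural progenitors derived from WA09 embryonic cells. Read-out at 26.5 hours after dosing, with DMSO serving as the negative control and baseline.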

[7] = CCTE_Mundy_HCI_Cortical_Synap_Neur_Matur_NeuronCount: CCTE's Synaptogenesis and Neurite Maturation Assay in rat cortical cells for Neuron Count, Mundy Lab (AID 2284242; active = hit-call score of the fitted dose curve at least 0.9, where 1 is the maximum)
How it was run: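 Measured at DIV 12: fluorescently labelled neurons (Hoechst nuclei, MAP2) in rat primary cortical cultures, counted by high-content imaging. AraC suppressed glia from DIV 5; DMSO served as negative control.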

[8] = BSK_BT_PBMCCytotoxicity: PBMC Cytotoxicity Assessment in the BioMAP Diversity Plus: BT Assay (AID 2284225); conditions: primary human B cells with PBMC;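 note: PBMC viability measured by Alamar Blue dye reduction fluorescence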
How it was run: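 Primary human co-culture of B cells and PBMC, pre-dosed 1 h then activated with SEB and TSST-1. Cytotoxicity is taken from Alamar Blue dye reduction, added for 6 h at the end of a 90 h incubation.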

[9] = read-out: Secreted IgG (sIgG), gene 3500; experiment: BSK_BT_sIgG: BioMAP Diversity Plus: BT Assay for Secreted IgG (sIgG) Biomarker Activity (AID 2284226); conditions: primary human B cells with PBMC
How it was run: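 In this multiplexed co-culture system, ELISA quantifies sIgG 24 h post-treatment. Endpoint analysis uses positive fitting direction, DMSO negative control.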

[10] = BSK_BT_Bcell_Proliferation: Viability Assessment in the BioMAP Diversity Plus: BT Assay for B cell Proliferation (AID 2284227); conditions: primary human B cells with PBMC
How it was run: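 Human B cells co-cultured with PBMC were dosed with test chemicals and relative cell number was quantified by SRB staining at 72 h. Cells were fixed in 10% TCA, stained with 0.1% SRB and read at 560 nm. Activity was fitted in the positive direction against DMSO.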

[11] = read-out: Interleukin 6 (IL6), IL6 (gene 3569); experiment: BSK_BT_xIL6: BioMAP Diversity Plus: BT Assay for Interleukin 6 (IL6) Biomarker Activity (AID 2284228); conditions: primary human B cells with PBMC
How it was run: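 Human B cell/PBMC co-culture; secreted IL-6 quantified by Luminex xMAP 24 h after chemical dosing, fitted relative to DMSO. Parallel PBMC viability by Alamar Blue after 1 h pretreatment, 20 ng/mL SEB and TSST-1, 90 h incubation.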

[12] = read-out: Interleukin 17A (IL17A), IL17A (gene 3605); experiment: BSK_BT_xIL17A: BioMAP Diversity Plus: BT Assay for Interleukin 17A (IL17A) Biomarker Activity (AID 2284229); conditions: primary human B cells with PBMC
How it was run: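 Co-culture of human B cells and PBMC, dosed for 24 h in 96-well format. Secreted IL-17A measured with Luminex xMAP; gain-direction fitting against DMSO as baseline.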

[13] = read-out: Tumor necrosis factor (Homo sapiens) (UniProt P01375); experiment: BSK_BT_xTNFa: BioMAP Diversity Plus: BT Assay for Tumor necrosis factor alpha (TNF-alpha) Biomarker Activity (AID 2284230); conditions: primary human B cells with PBMC
How it was run: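 B cells with PBMC in co-culture, dosed and sampled at 24 h; secreted TNF-alpha measured by Luminex xMAP bead assay. Activity fitted in the gain direction against DMSO as negative control and baseline.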

[14] = read-out: Vascular cell adhesion molecule 1 (VCAM1), VCAM1 (gene 7412); experiment: BSK_MyoF_VCAM1: BioMAP Diversity Plus: MyoF Assay for Vascular cell adhesion molecule 1 (VCAM1) Biomarker Activity (AID 2284231); conditions: primary human lung fibroblasts
How it was run: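 Primary human lung fibroblasts (BioMAP MyoF system) dosed with chemical, VCAM-1 measured by ELISA 24 hours later. Fitted in the positive direction against DMSO; parallel SRB staining assessed cytotoxicity.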

[15] = read-out: Collagen I, COL1A1 (gene 1277); experiment: BSK_MyoF_CollagenI: BioMAP Diversity Plus: MyoF Assay for Collagen I Biomarker Activity (AID 2284238); conditions: primary human lung fibroblasts
How it was run: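 Primary human lung fibroblasts (MyoF system) treated 24 h; Collagen I quantified by ELISA and fitted in positive direction against DMSO. Parallel SRB total-protein staining assessed overt cytotoxicity.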

[16] = read-out: Collagen III, COL3A1 (gene 1281); experiment: BSK_MyoF_CollagenIII: BioMAP Diversity Plus: MyoF Assay for Collagen III Biomarker Activity (AID 2284239); conditions: primary human lung fibroblasts
How it was run: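 Primary human lung fibroblasts (BioMAP MyoF system) exposed 24 h. Collagen III measured by ELISA; positive-direction fit relative to DMSO.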

[17] = read-out: Interleukin 17F (IL17F), IL17F (gene 112744); experiment: BSK_BT_xIL17F: BioMAP Diversity Plus: BT Assay for Interleukin 17F (IL17F) Biomarker Activity (AID 2284243); conditions: primary human B cells with PBMC
How it was run: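 Human PBMC co-cultured with B cells, compound exposure 24 h; secreted IL-17F quantified by Luminex xMAP, referenced to DMSO control. PBMC viability measured in parallel by Alamar Blue reduction.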

[18] = read-out: Actin alpha 1 (ACTA1), ACTA1 (gene 58); experiment: BSK_MyoF_ACTA1: BioMAP Diversity Plus: MyoF Assay for Actin alpha 1 (ACTA1) Biomarker Activity (AID 2284244); conditions: primary human lung fibroblasts
How it was run: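 MyoF fibroblast system (human lung); a-SMA quantified via ELISA at 24 h; DMSO-normalised, gain-of-signal endpoint.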

[19] = read-out: Interleukin 2 (IL2), IL2 (gene 3558); experiment: BSK_BT_xIL2: BioMAP Diversity Plus: BT Assay for Interleukin 2 (IL2) Biomarker Activity (AID 2284245); conditions: primary human B cells with PBMC
How it was run: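 Co-cultures of primary human B cells and PBMC are treated with chemical and sampled at 24 h. IL-2 secretion is quantified by Luminex xMAP, with DMSO-treated wells as baseline.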

[20] = read-out: Basic fibroblast growth factor (bFGF), FGF2 (gene 2247); experiment: BSK_MyoF_bFGF: BioMAP Diversity Plus: MyoF Assay for Basic fibroblast growth factor (bFGF) Biomarker Activity (AID 2284246); conditions: primary human lung fibroblasts
How it was run: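 Fibroblasts from human lung, 24 h dosing. bFGF by ELISA; gain of signal over DMSO.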

Measured: AC50

Tumor necrosis factor (Homo sapiens), sequence (P01375 whole entry, looked up): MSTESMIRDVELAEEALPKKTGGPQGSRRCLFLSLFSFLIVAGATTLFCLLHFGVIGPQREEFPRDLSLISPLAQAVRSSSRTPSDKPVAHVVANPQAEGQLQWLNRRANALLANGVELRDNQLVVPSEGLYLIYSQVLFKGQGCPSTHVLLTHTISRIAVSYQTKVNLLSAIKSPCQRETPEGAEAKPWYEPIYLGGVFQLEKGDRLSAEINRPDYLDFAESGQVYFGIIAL

CCCCCCc1ccc(O)cc1O
inactive: [2]
active: [1] 50 µM

Cn1c(=O)c2c(ncn2C)n(C)c1=O
inactive: [3] | [4] | [5] | [6] | [7]

O=P(OC(CCl)CCl)(OC(CCl)CCl)OC(CCl)CCl
inactive: [3] | [5] | [7]
active: [4] 20.8 µM

Cn1cnc([N+](=O)[O-])c1Sc1ncnc2nc[nH]c12
active: [8] 8.01 µM | [9] 206 nM and 716 nM | [10] 10.5 µM and 5.28 µM | [11] 8.87 µM and 12.6 µM | [12] 12.6 µM and 10.3 µM | [13] 12.6 µM | [18] 0.254 µM | [19] 9.43 µM and 12.6 µM
inactive: [8] | [14] | [15] | [16] | [17] | [18] | [20]

NC(=O)NO
inactive: [3] | [2] | [4] | [5] | [6] | [7]

CC[C@H]1OC(=O)[C@H](C)[C@@H](O[C@H]2C[C@@](C)(OC)[C@@H](O)[C@H](C)O2)[C@H](C)[C@@H](O[C@@H]2O[C@H](C)C[C@H](N(C)C)[C@H]2O)[C@](C)(O)C[C@@H](C)C(=O)[C@H](C)[C@@H](O)[C@]1(C)O
inactive: [3] | [4] | [5] | [6] | [7]

O=C1CCC(N2C(=O)c3ccccc3C2=O)C(=O)N1 (configuration not stated)
inactive: [3] | [4] | [5] | [6] | [7]
